These results are taken from paper PMC7862700, “An all-to-all approach to the identification of sequence-specific readers for epigenetic DNA modifications on cytosine”.

Common to all, as to assay: DAPPL (digital affinity profiling via proximity ligation, sequencing); 10 mM Tris-HCl pH 7.5, 50 mM NaCl, 1 mM DTT, 4% glycerol, room temperature, 30 min; GST-TFs on glutathione beads, 16-mer random dsDNA library, 0.1% formaldehyde crosslink after washing; high values mean tight binding
For one test, the target named is T1, FLI1 (Homo sapiens, UniProt Q01543 1-452).
T1 sequence: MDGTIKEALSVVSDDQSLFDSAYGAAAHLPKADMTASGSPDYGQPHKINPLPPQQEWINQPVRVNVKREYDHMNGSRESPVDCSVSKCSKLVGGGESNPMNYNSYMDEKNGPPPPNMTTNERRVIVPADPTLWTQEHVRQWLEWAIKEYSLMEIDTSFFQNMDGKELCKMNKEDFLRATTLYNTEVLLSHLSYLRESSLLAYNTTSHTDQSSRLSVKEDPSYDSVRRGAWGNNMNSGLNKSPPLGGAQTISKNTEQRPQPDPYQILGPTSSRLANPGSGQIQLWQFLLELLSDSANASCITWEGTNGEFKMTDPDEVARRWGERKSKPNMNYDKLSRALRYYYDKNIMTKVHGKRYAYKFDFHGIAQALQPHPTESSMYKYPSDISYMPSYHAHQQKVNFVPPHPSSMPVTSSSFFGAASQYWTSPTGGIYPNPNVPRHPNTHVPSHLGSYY
The conditions noted are these: protein: recombinant; tags: N-terminal GST; dsDNA, one strand shown. A digest of the protocol:
(§1)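 Sequencing on an Illumina NextSeq500 followed washing, crosslinking with 0.1% formaldehyde, proximity ligation (BsaI/T4 ligase, 1 h, 37 °C) and PCR amplification of pools that had been incubated for 30 min at room temperature with 200 nmole of a random double-stranded 16-mer DNA library in Tris/NaCl/DTT/glycerol buffer. Each pool held DNA-barcoded human transcription factors, expressed in yeast as GST fusions and captured on glutathione beads, plus a tag-only sample. Binding signal is a hexamer's read frequency for a factor divided by its frequency in the tag-only sample.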

For the next test, the target named is T2, ELK1 (Homo sapiens, UniProt P19419 1-428).
T2 sequence: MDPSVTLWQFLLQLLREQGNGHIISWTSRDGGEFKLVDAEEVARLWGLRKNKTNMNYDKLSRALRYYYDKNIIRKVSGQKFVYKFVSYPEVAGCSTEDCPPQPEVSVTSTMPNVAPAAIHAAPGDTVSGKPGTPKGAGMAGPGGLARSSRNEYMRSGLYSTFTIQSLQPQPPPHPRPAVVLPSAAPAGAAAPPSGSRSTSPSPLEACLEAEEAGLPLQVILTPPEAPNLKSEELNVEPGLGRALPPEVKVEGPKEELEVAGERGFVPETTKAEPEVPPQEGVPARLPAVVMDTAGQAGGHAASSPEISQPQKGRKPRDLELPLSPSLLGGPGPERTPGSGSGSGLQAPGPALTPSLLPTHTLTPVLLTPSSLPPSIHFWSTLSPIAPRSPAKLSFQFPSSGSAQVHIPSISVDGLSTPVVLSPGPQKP
The settings on record: protein: recombinant; tags: N-terminal GST; dsDNA, one strand shown. In a few lines: as §1

The next test addresses T3, GABPA (Homo sapiens, UniProt Q06546 1-454).
T3 sequence: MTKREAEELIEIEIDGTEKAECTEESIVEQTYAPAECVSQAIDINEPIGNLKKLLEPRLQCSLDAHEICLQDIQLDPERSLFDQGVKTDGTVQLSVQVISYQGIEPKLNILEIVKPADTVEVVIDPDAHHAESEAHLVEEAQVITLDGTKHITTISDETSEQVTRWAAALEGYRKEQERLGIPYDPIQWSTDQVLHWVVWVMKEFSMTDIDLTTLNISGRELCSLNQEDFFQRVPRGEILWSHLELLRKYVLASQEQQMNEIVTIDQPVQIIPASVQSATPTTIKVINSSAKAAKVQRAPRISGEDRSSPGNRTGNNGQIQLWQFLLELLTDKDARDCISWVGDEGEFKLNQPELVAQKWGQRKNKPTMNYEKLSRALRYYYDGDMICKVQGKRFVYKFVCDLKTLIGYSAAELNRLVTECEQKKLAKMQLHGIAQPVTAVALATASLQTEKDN
The settings on record: protein: recombinant; tags: N-terminal GST; dsDNA, one strand shown. A digest of the protocol: as §1

Another test addresses T4, ERG (Homo sapiens, UniProt P11308 1-479).
T4 sequence: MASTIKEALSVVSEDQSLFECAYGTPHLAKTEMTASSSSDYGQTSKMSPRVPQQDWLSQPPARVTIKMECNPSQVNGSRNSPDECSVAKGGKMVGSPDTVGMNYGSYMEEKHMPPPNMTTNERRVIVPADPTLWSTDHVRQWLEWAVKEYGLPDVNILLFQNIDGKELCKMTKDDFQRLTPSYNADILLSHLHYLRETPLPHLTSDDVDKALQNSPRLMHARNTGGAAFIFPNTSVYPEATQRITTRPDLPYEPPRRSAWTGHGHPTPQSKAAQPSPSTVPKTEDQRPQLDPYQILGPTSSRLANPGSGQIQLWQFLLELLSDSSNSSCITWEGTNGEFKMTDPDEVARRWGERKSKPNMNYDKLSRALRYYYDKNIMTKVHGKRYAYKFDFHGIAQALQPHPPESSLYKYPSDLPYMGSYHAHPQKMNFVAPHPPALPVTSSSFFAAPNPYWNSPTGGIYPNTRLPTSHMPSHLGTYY
The conditions noted are these: protein: recombinant; tags: N-terminal GST; dsDNA, one strand shown. A digest of the protocol:
as §1

The target in the next test is ELF1 (Homo sapiens, UniProt P32519 1-619). The conditions noted are these: protein: recombinant; tags: N-terminal GST; dsDNA, one strand shown. In a few lines:
as §1

The next test has as its target T5, EHF (Homo sapiens, UniProt Q9NZC4 1-300).
T5 sequence: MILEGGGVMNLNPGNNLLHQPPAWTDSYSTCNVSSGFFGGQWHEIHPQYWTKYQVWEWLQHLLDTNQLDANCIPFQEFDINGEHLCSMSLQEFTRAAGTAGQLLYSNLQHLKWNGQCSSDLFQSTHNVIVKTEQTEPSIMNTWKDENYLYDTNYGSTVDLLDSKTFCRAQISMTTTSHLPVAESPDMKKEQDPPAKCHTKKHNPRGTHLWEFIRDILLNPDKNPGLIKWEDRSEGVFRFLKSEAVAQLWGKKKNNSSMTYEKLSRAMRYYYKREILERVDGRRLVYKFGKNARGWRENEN
The conditions noted are these: protein: recombinant; tags: N-terminal GST; dsDNA, one strand shown. A digest of the protocol: as §1

A further test has as its target SPIB (Homo sapiens, UniProt Q01892 1-262). The settings on record: protein: recombinant; tags: N-terminal GST; dsDNA, one strand shown. A digest of the protocol: as §1
For the next test, the target named is T6, ELK3 (Homo sapiens, UniProt P41970 1-407).
T6 sequence: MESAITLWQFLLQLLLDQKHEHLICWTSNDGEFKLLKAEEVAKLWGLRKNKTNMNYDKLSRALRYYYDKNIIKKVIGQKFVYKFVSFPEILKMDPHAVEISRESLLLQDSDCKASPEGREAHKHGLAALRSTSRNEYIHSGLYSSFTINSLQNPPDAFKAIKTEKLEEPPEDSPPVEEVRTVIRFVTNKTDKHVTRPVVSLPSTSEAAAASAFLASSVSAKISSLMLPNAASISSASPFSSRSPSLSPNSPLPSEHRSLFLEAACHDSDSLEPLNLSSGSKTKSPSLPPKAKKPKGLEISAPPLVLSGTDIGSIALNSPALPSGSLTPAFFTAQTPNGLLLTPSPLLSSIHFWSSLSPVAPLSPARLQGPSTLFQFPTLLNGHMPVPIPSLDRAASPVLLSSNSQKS
The settings on record: protein: recombinant; tags: N-terminal GST; dsDNA, one strand shown. A digest of the protocol: as §1

The next test deals with T7, FEV (Homo sapiens, UniProt Q99581 1-238).
T7 sequence: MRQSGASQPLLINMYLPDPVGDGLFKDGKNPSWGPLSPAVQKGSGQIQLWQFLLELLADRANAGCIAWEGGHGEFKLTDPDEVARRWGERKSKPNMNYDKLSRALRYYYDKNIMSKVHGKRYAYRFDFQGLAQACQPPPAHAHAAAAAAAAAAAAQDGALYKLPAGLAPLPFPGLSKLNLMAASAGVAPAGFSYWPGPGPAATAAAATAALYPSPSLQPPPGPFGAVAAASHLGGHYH
The settings on record: protein: recombinant; tags: N-terminal GST; dsDNA, one strand shown. A digest of the protocol: as §1

In another test the target is ETV5 (Homo sapiens, UniProt P41161 1-510). The conditions noted are these: protein: recombinant; tags: N-terminal GST; dsDNA, one strand shown. A digest of the protocol: as §1
Chain of ETV5 (P41161 whole entry): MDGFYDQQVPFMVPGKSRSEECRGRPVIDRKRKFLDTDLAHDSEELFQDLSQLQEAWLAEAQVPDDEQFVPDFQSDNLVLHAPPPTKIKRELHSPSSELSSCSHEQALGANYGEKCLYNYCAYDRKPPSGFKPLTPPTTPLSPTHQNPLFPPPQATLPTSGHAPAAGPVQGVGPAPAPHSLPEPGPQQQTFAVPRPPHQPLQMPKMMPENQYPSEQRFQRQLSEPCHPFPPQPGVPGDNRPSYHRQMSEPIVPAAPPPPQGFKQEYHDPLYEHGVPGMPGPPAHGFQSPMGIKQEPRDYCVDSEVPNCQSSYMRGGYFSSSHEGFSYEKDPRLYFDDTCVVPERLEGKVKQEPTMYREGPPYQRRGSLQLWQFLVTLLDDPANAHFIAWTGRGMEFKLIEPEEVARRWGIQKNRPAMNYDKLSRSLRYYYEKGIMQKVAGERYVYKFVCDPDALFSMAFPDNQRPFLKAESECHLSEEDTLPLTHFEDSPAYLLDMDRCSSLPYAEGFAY
The target in another test is HSF1 (Homo sapiens, UniProt Q00613 1-529). The settings on record: protein: recombinant; tags: N-terminal GST; chain copies: 3; dsDNA, one strand shown. In a few lines: as §1
Chain of HSF1 (Q00613 whole entry): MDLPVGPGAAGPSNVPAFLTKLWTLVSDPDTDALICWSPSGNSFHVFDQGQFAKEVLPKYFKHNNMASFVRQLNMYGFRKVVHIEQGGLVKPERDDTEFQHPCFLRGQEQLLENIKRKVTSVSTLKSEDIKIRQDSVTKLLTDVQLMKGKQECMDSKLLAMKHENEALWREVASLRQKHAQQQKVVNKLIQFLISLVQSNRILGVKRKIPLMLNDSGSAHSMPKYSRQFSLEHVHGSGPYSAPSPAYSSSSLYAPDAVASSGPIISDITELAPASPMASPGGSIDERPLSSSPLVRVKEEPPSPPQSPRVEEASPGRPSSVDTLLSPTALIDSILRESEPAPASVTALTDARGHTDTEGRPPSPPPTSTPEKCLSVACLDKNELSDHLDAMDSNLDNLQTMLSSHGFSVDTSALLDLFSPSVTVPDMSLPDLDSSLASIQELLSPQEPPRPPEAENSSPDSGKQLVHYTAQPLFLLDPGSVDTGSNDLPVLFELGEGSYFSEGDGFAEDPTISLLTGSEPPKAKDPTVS
The target in a further test is T8, SPIC (Homo sapiens, UniProt Q8N5J4 1-248).
T8 sequence: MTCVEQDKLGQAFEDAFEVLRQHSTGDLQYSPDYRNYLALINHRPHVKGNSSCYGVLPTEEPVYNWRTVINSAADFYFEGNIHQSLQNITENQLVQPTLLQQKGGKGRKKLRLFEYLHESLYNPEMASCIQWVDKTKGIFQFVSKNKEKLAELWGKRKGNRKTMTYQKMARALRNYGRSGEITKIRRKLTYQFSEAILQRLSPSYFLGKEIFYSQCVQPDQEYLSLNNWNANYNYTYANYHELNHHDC
The conditions noted are these: protein: recombinant; tags: N-terminal GST; dsDNA, one strand shown. In a few lines:
as §1

Another test deals with ELF4 (Homo sapiens, UniProt Q99607 1-663). The settings on record: protein: recombinant; tags: N-terminal GST; dsDNA, one strand shown. In a few lines: as §1
Chain of ELF4 (Q99607 whole entry): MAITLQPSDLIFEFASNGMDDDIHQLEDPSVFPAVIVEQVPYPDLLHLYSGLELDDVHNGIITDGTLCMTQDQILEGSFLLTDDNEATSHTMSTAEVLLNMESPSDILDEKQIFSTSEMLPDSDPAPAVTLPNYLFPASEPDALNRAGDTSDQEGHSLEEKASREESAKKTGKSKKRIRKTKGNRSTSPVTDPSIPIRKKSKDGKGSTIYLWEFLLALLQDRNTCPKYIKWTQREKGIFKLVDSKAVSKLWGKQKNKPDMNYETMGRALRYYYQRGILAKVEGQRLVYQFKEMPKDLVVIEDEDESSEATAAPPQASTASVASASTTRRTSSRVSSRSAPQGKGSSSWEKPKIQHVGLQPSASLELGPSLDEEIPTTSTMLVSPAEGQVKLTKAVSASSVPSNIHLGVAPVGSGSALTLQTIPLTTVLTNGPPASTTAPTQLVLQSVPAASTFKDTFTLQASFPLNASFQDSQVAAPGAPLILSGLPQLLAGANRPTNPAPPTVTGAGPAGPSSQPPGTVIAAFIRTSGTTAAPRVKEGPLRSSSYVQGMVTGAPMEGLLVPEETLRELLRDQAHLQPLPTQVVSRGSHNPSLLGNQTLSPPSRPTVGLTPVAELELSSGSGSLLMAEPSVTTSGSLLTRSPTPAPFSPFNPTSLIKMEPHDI
In the next test the target is T9, ELK4 (Homo sapiens, UniProt P28324-2 1-405).
T9 sequence: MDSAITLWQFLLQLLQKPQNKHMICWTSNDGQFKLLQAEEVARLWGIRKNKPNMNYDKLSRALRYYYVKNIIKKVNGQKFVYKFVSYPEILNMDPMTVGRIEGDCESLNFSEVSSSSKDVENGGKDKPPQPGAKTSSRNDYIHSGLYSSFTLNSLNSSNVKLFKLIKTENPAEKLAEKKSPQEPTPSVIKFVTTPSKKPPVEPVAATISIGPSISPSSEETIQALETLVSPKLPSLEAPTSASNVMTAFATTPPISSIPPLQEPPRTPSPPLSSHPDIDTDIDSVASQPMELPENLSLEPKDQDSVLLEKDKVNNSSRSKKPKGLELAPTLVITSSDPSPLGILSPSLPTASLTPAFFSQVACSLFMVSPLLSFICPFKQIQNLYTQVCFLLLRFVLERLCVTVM
The settings on record: protein: recombinant; tags: N-terminal GST; dsDNA, one strand shown. In a few lines: as §1

Another test deals with T10, ETV2 (Homo sapiens, UniProt O00321 1-342).
T10 sequence: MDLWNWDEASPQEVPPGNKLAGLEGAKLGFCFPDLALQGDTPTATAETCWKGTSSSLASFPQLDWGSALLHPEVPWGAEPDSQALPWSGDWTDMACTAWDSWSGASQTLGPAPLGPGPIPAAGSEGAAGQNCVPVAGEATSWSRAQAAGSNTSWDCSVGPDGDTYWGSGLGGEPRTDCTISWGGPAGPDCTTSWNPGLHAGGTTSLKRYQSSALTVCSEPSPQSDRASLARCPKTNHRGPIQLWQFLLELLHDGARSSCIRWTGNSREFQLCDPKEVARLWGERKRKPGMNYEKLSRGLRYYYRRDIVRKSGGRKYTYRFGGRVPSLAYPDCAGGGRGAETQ
The settings on record: protein: recombinant; tags: N-terminal GST; dsDNA, one strand shown. A digest of the protocol:
as §1

For a further test, the target named is T11, ELF3 (Homo sapiens, UniProt P78545 1-371).
T11 sequence: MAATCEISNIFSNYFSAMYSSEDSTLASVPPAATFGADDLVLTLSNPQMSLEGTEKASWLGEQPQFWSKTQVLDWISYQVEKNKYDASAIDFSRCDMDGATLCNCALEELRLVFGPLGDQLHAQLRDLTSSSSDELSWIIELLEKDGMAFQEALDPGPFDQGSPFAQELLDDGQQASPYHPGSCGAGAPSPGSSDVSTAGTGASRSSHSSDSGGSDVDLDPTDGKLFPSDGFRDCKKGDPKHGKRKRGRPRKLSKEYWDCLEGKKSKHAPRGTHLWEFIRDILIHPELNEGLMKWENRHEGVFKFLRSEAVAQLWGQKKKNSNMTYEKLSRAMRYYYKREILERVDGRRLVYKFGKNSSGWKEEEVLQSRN
The settings on record: protein: recombinant; tags: N-terminal GST; dsDNA, one strand shown. A digest of the protocol:
as §1

The next test addresses CRX (Homo sapiens, UniProt O43186 1-299). The conditions noted are these: protein: recombinant; tags: N-terminal GST; dsDNA, one strand shown. A digest of the protocol: as §1
The target in the next test is ETV1 (Homo sapiens, UniProt P50549 1-477). The settings on record: protein: recombinant; tags: N-terminal GST; dsDNA, one strand shown. In a few lines: as §1
Chain of ETV1 (P50549 whole entry): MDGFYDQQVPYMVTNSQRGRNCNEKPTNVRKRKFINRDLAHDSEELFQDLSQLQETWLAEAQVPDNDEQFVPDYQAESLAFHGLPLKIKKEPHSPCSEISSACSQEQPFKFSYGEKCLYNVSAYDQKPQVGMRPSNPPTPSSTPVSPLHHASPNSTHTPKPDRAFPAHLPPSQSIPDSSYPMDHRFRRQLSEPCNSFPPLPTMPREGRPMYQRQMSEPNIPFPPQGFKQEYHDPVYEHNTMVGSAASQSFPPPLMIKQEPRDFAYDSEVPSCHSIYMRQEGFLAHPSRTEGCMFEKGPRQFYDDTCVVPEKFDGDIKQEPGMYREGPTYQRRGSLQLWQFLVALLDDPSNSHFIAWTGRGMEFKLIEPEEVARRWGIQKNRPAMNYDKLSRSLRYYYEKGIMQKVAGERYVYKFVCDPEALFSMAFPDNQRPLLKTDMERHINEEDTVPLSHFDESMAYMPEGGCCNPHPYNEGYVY

Chain of SPIB (Q01892 whole entry): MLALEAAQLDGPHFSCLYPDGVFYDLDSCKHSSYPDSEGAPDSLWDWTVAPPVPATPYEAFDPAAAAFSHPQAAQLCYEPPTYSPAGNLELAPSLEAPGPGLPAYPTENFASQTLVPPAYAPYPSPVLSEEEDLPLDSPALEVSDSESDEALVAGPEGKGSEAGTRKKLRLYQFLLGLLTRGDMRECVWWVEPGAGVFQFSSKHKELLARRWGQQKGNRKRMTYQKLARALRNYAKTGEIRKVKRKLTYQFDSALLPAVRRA
Chain of CRX (O43186 whole entry): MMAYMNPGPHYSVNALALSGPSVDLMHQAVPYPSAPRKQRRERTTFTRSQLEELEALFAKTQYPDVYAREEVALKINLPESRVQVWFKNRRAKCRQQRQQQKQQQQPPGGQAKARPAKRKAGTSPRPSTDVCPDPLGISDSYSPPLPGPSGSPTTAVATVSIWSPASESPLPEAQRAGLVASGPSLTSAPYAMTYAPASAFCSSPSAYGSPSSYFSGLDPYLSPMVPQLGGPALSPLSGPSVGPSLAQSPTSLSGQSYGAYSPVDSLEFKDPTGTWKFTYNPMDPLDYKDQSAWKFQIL
Chain of ELF1 (P32519 whole entry): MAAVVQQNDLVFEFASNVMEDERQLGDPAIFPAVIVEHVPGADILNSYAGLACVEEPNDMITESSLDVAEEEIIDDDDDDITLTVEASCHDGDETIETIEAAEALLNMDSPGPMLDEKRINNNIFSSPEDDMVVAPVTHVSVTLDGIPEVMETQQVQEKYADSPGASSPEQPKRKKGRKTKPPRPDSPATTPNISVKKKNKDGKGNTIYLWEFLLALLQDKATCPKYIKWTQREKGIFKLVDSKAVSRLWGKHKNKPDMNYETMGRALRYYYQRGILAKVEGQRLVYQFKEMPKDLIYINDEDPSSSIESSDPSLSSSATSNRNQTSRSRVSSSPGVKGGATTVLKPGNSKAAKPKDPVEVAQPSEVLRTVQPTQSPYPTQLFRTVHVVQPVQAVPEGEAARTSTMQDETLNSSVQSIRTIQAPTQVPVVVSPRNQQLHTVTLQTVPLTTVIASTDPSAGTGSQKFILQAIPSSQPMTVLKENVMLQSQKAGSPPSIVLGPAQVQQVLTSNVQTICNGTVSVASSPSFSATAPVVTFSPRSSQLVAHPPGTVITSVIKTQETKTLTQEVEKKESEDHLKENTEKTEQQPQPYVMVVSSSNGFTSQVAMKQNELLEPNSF

Regarding ATCTGA, the binding signal with FLI1 was 1.08 fold enrichment (6-mer frequency, TF over GST control); with ELK1, 1.08 fold enrichment (6-mer frequency, TF over GST control); in the test with GABPA, 1.21 fold enrichment (6-mer frequency, TF over GST control); with ERG it was 1.07 fold enrichment (6-mer frequency, TF over GST control); with ELF1, 1.16 fold enrichment (6-mer frequency, TF over GST control); in the test with EHF, 1.17 fold enrichment (6-mer frequency, TF over GST control). The binding signal with SPIB was 1.17 fold enrichment (6-mer frequency, TF over GST control); with ELK3 it was 1.2 fold enrichment (6-mer frequency, TF over GST control); with FEV it was 1.1 fold enrichment (6-mer frequency, TF over GST control); in the test with ETV5, 1.07 fold enrichment (6-mer frequency, TF over GST control); in the test with HSF1, 1.16 fold enrichment (6-mer frequency, TF over GST control); with SPIC, 1.21 fold enrichment (6-mer frequency, TF over GST control). Moreover, the binding signal is 1.09 fold enrichment (6-mer frequency, TF over GST control) in the test with ELF4; 1.2 fold enrichment (6-mer frequency, TF over GST control) in the test with ELK4; 1.01 fold enrichment (6-mer frequency, TF over GST control) in the test with ETV2; 1.12 fold enrichment (6-mer frequency, TF over GST control) in the test with ELF3; 1.4 fold enrichment (6-mer frequency, TF over GST control) in the test with CRX; 1.24 fold enrichment (6-mer frequency, TF over GST control) with ETV1.
